{"source": "PubChem BioAssay (NCATS)", "note": "Inconclusive results are not listed. Active and inactive are the calls of the source. Calls come from the whole dose curve; as a rule, active = well fitted inhibition curve with a large enough effect; inconclusive = small, poorly fitted or top-dose-only effect; inactive = flat fitted curve, though single readings scatter. % is set by controls: 0 for no effect and ±100 for the full control effect; potency is the fitted concentration of half-maximal effect.", "data": [{"assay": "qHTS assay for small molecule disruptors of mitochondrial membrane potential screened against the NCATS CANVASS Library (AID 1347389); note: nearly all actives have a fitted effect of over 60% in size", "conditions": "HepG2 mitochondrial membrane potential, m-MPI red/green ratio, 1.5 h; series mostly up to 46.1 µM; activity change, negative = depolarization: at the top concentration", "text": "Natural products and their derivatives continue to be wellsprings of nascent therapeutic potential. However, many laboratories have limited resources for biological evaluation, leaving their previously isolated or synthesized compounds largely or completely untested. To address this issue, the Canvass library of natural products was assembled (https://tripod.nih.gov/canvass), in collaboration with academic and industry researchers, for quantitative high-throughput screening (qHTS) across a diverse set of cell-based and biochemical assays. The pure (>85% purity by liquid chromatography/mass spectrometry [LC/MS]) Canvass library of 346 natural products were submitted by 45 academic laboratories and companies around the world. We collected pure natural products to circumvent deconvolution and structure elucidation due to time and resource limitations. The library was formatted into 1536-well plates and evaluated in 50 qHTS (in an 11-pnt concentration series) bioassays with broad scope of disease-relevant mechanisms. The resulting data set from 50 different assays was then systematically analyzed to identify overall trends and specific natural products with interesting biological activities. Reported herein are the results of each individual qHTS and their corresponding assay protocol. In healthy cells, the mitochondria are polarized and mitochondrial-membrane potential indicator (m-MPI) accumulates in the mitochondria as red fluorescent aggregates (emission at 590 nm). As the mitochondrial membrane depolarizes, m-MPI red-colored J-aggregates are converted to green fluorescent monomers (emission at 535 nm) and released from mitochondria into the cytosol. In response to mitochondrial depolarization, the red-to-green fluorescence ratio decreases. National Center for Advancing Translational Sciences (NCATS), Rockville, MD National Institute of Health (NIH), Bethesda, Maryland\nMitochondrial membrane potential protocol: 2,000 HepG2 cells in 5 uL/well were dispensed into black, clear-bottom 1536-well plates using a Multidrop Combi (Thermo Scientific) dispenser. The assay plates were incubated overnight at 37C to allow cells to attach to the wells, followed by the transfer of 23 nL compound or DMSO vehicle by a pin tool (Kalypsys). The plates were incubated for 1 hr at 37C and 5% CO2, followed by the addition of 5 uL of 2X Mito-MPS dye (BD Biosciences) into each well using Flying Reagent Dispenser (Aurora Discovery) and then following 30 min incubation at 37C. Fluorescence intensity (490nm excitation and 535nm emission for monomers; and 540nm excitation and 590nm emissions for aggregates) was measured using an Envision plate reader.", "values": [{"smiles": "C/C=C1/CN2CC[C@]34C(=Nc5ccccc53)[C@@H]2C[C@@H]1[C@H]4C(=O)OC", "activity change, negative = depolarization": "4.85% [at 91.4 µM] (inactive)"}, {"smiles": "CO[C@@H](/C=C/CC/C=C/C(=O)O)[C@@H](O)[C@H](C)[C@@H](O)/C(C)=C/[C@H](C)C(=O)CCCC1CC(=O)NC(=O)C1", "activity change, negative = depolarization": "3.79% (inactive)"}, {"smiles": "CC[C@@H]1CN2CC[C@@]3(O)C(=Nc4cccc(OC)c43)[C@@H]2C[C@@H]1/C(=C\\OC)C(=O)OC", "activity change, negative = depolarization": "-7.63% (inactive)"}, {"smiles": "CCC[C@H]1CC[C@H]2[C@H](C)CCC[C@H]2N1", "activity change, negative = depolarization": "8.15% (inactive)"}, {"smiles": "CNCCc1c[nH]c2ccccc12", "activity change, negative = depolarization": "6.48% (inactive)"}, {"smiles": "COC(=O)C1=C2Nc3ccccc3[C@@]23CCN2CC(C(C)=O)C1C[C@H]23", "note": "(stereo partly specified)", "activity change, negative = depolarization": "4.33% (inactive)"}, {"smiles": "CC1=CC2CC[C@@H]3[C@@H](C)C[C@H](C)[C@@H](C1)N23", "note": "(stereo partly specified)", "activity change, negative = depolarization": "8.01% (inactive)"}, {"smiles": "C[C@]12CC(O)C3[C@@H](CCC4C[C@@H](O)CC[C@@]43CO)[C@@]1(O)CCC2C1=CC(=O)OC1", "note": "(stereo partly specified)", "activity change, negative = depolarization": "5.71% (inactive)"}, {"smiles": "CC=C1CN(C=O)[C@H]2C[C@@H]1[C@@H](C(=O)OC)[C@@]13CCOC21Nc1ccccc13", "note": "(stereo partly specified)", "activity change, negative = depolarization": "2.42% (inactive)"}, {"smiles": "CC[N@@+]1([O-])C[C@]2(C)CC[C@@H](O)[C@@]34C5C[C@H]6CC[C@@]5(C(C[C@H]23)C41)[C@H](O)[C@@]6(O)CO", "note": "(stereo partly specified)", "activity change, negative = depolarization": "-1.64% (inactive)"}, {"smiles": "CO[C@@H](/C=C/CC/C=C/C(=O)O)[C@@H](O)[C@H](C)/C=C(\\C)[C@@H](O)[C@H](C)C(=O)CCCC1CC(=O)NC(=O)C1", "activity change, negative = depolarization": "-2.93% (inactive)"}, {"smiles": "C=C1[C@@H](C)[C@H]2[C@H](Cc3ccccc3)NC(=O)[C@]23OC(=O)/C=C/[C@H](O)CCC[C@@H](C)C/C=C/[C@H]3[C@@H]1O", "activity change, negative = depolarization": "-1% (inactive)"}, {"smiles": "CCN1C[C@]2(C)CC[C@H](O)[C@]34C1C(C[C@H]23)[C@@]12CC[C@H](CC14)[C@](O)(COC(=O)c1ccc(OC)c(OC)c1)[C@H]2O", "note": "(stereo partly specified)", "activity change, negative = depolarization": "13.5% (inactive)"}, {"smiles": "CN(C)Cc1c[nH]c2ccccc12", "activity change, negative = depolarization": "6.35% (inactive)"}, {"smiles": "CC1=CC(=O)C2=C(C)C[C@H](O)[C@@H]3[C@H](OC(=O)[C@@H]3C)[C@@H]12", "activity change, negative = depolarization": "1.5% (inactive)"}, {"smiles": "CNCCc1ccc(O)cc1", "activity change, negative = depolarization": "3.29% (inactive)"}, {"smiles": "CN1C(=O)[C@]23CC4C(C)(C)[C@@]5(C[C@@]41CN2CC[C@@]3(C)O)C(=O)Nc1c5ccc2c1OC=CC(C)(C)O2", "note": "(stereo partly specified)", "activity change, negative = depolarization": "-14.2% (inactive)"}, {"smiles": "O=C(c1ccccc1O)c1[nH]c(Cl)c(Cl)c1-n1c(C(=O)c2ccccc2O)cc(Cl)c1Cl", "Potency": "0.0933 µM (active)"}, {"smiles": "NCCc1ccccc1", "activity change, negative = depolarization": "2.58% (inactive)"}, {"smiles": "CCCC[C@@H]1CC[C@H]2CCCC(CCC)N12", "note": "(stereo partly specified)", "activity change, negative = depolarization": "1.29% (inactive)"}, {"smiles": "C[C@@H]1CC[C@@H](c2ccoc2)N2C[C@@]3(CC[C@@H]12)CS[C@@]1(CC[C@H]2[C@H](C)CC[C@@H](c4ccoc4)N2[C@@H]1O)C3", "Potency": "13.2 µM (active)"}, {"smiles": "COc1ccc2c3c([nH]c2c1)C(C)=NCC3", "activity change, negative = depolarization": "-16.6% (inactive)"}, {"smiles": "CCCCC[C@@H]1OC(=O)[C@@H](C)N(C)C(=O)[C@H](CCCCC)OC(=O)C(C)N(C)C(=O)[C@H](CCCCC)OC(=O)[C@@H](C)N(C)C(=O)[C@H](CCCCC)OC(=O)C(C)N(C)C1=O", "note": "(stereo partly specified)", "Potency": "4.17 µM (active)"}, {"smiles": "c1ccc2c3c([nH]c2c1)CNCC3", "activity change, negative = depolarization": "9.39% (inactive)"}, {"smiles": "CNCCc1ccccc1", "activity change, negative = depolarization": "0.794% (inactive)"}, {"smiles": "COc1ccc(C23Oc4cc(OC)cc(OC)c4[C@](O)([C@H](c4ccccc4)C2C(=O)NCCCCNC(=O)c2ccccc2)[C@@H]3O)cc1", "note": "(stereo partly specified)", "activity change, negative = depolarization": "5.11% (inactive)"}, {"smiles": "CCN1C[C@]2(C)CC[C@@H](O)[C@]34C1[C@H](C[C@H]23)C12CCC(CC14)[C@](O)(CO)[C@H]2O", "note": "(stereo partly specified)", "activity change, negative = depolarization": "-3.95% (inactive)"}, {"smiles": "CCC(=O)CCCCC[C@@H]1NC(=O)[C@H]2CCCCN2C(=O)[C@H]([C@@H](C)CC)NC(=O)[C@H](Cc2cn(OC)c3ccccc23)NC1=O", "activity change, negative = depolarization": "-19.1% (inactive)"}, {"smiles": "CC(=O)N[C@H]1CCN2CCC[C@H]12", "activity change, negative = depolarization": "9.42% [at 103 µM] (inactive)"}, {"smiles": "COc1ccc2c(c1)[nH]c1c(C)nccc12", "activity change, negative = depolarization": "-13.7% [at 91.4 µM] (inactive)"}, {"smiles": "CO[C@H](c1ccccc1)[C@H]1NC(=O)C(C)NC(=O)C(C[C@@H](C)CO)N(C)C(=O)[C@@H](C(O)c2cn(C(C)(C)C3CO3)c3ccccc23)NC(=O)C(C(C)C=C(C)C)NC(=O)C(CC(C)C)N(C)C(=O)C(C(C)C)NC1=O", "note": "(stereo partly specified)", "activity change, negative = depolarization": "3.64% [at 27.5 µM] (inactive)"}]}]}
